Results filed as inconclusive are left out. Unmarked numbers belong to inactive results. Calls follow the shape of the dose curve; as a rule, active = well fitted curve in the direction sought with a large enough effect; inconclusive = small, poorly fitted or top-dose-only effect, or another doubt; inactive = no such curve, though single readings can be large; an effect the other way counts as inactive or inconclusive.
test: qHTS of pediatric cancer cell lines to identify multiple opportunities for drug repurposing: Primary screen for control Hh wild type fibroblast cells (AID 1347106); conditions: Hh wild-type fibroblast viability, CellTiter-Glo luminescence, 48 h; series mostly up to 46 µM; activity change, negative = cytotoxic: at the top concentration;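 also: a drop in luminescence marks cytotoxicity and a rise apparent proliferation; nearly all actives have a fitted effect of over 55% in size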
How it was run: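 Cells (500-1,000/well) in growth media were settled 5 h at 37 degrees C, then given compounds for 48 h. Viability was read as CellTiter-Glo luminescence. Primary runs used MIPE at 11 points (0.78 nM-46 µM) and NPC at 8 points (0.59 nM-46 µM); follow-ups used 11 points.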
% is scaled to controls: 0 for no effect and ±100 for the full control effect.

Structure (SMILES) | activity change, negative = cytotoxic
Cc1cc(C)c(NC(=O)CN(CC(=O)O)CC(=O)O)c(C)c1Br | 16.7%
CCOC(=O)c1cccnc1 | 7.6%
COc1cc(O)cc(O)c1 | -3.28%
O=C(O)[C@@H]1[C@H]2C[C@H]3c4[nH]c5ccccc5c4CCN3C[C@@H]2CC[C@@H]1O | 11.4%
CC(C)NC[C@@H](O)COc1ccc(CC(N)=O)cc1 | -3.64%
Cc1cc(NC(=O)C2=C(O)c3ccccc3S(=O)(=O)N2C)no1 | -1.42%
CC(=O)Nc1cccc(O)c1 | 7.91%
COc1cc(C(=O)NCCCCCC(=O)O)cc(OC)c1OC | 11.6%
CC(=O)SC[C@@H](Cc1ccccc1)C(=O)NCC(=O)OCc1ccccc1 | 8.57%
CC(=O)OCC(=O)[C@@]1(O)CC[C@H]2[C@@H]3CCC4=CC(=O)C=C[C@]4(C)[C@@]3(F)[C@@H](O)C[C@@]21C | -8.5%
O=C(Cn1ccnc1[N+](=O)[O-])NCc1ccccc1 | 7.85%
NC(=O)CC[C@@H](N)C(=O)O | -0.494%
Cc1cccc(C)c1NC(=O)CC12CCCN1CCC2 | -4.79%
NS(=O)(=O)c1cc(C2(O)NC(=O)c3ccccc32)ccc1Cl (stereo not drawn) | 5.51%
O=C(/C=C/c1ccc(O)c(O)c1)O[C@@H]1C[C@@](OC(=O)/C=C/c2ccc(O)c(O)c2)(C(=O)O)C[C@@H](O)[C@@H]1O | -1.34%
C=CCNC(N)=S | 16.2%
COc1nccnc1NS(=O)(=O)c1ccc(N)cc1 | 4.23%
O=C(O)c1ccccc1C(=O)Nc1ccc(S(=O)(=O)Nc2nccs2)cc1 | 1.56%
CN1C(=O)CC(c2ccccc2)C1=O (stereo not drawn) | 1.4%
CCCCCCCCCCOc1cc2c(=O)c(C(=O)OCC)c[nH]c2cc1OCC | 1.24% [at 4.84 µM]

test: qHTS of pediatric cancer cell lines to identify multiple opportunities for drug repurposing: Primary screen for Rh30 cells (AID 1347107); conditions: Rh30 rhabdomyosarcoma viability, CellTiter-Glo luminescence, 48 h; series mostly up to 46 µM; activity change, negative = cytotoxic: at the top concentration; also: nearly all actives have a fitted effect of over 75% in size
How it was run: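 Viability after 48 h compound treatment at 37C, 500-1,000 cells/well, read as ATP luminescence with CellTiter-Glo. Primary screens used 11-point (MIPE, 0.78 nM-46 µM) or 8-point (NPC, 0.59 nM-46 µM) final concentrations; follow-up screens used 11-point dilutions.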

Structure (SMILES) | activity change, negative = cytotoxic
Cc1cc(C)c(NC(=O)CN(CC(=O)O)CC(=O)O)c(C)c1Br | 16.8%
CCOC(=O)c1cccnc1 | 20.1%
COc1cc(O)cc(O)c1 | 15.6%
O=C(O)[C@@H]1[C@H]2C[C@H]3c4[nH]c5ccccc5c4CCN3C[C@@H]2CC[C@@H]1O | 23.7%
CC(C)NC[C@@H](O)COc1ccc(CC(N)=O)cc1 | 25.2%
Cc1cc(NC(=O)C2=C(O)c3ccccc3S(=O)(=O)N2C)no1 | 8.48%
CCCOC(=O)c1ccc(N)cc1 | 22.1%
CC(=O)Nc1cccc(O)c1 | 16.4%
CCc1nnc(NS(=O)(=O)c2ccc(N)cc2)s1 | 11%
COc1cc(C(=O)NCCCCCC(=O)O)cc(OC)c1OC | 14.3%
CC(C)=CCC/C(C)=C/CO | 19.4%
CC(=O)SC[C@@H](Cc1ccccc1)C(=O)NCC(=O)OCc1ccccc1 | 27%
NCC1CCC(C(=O)Oc2ccc(CCC(=O)O)cc2)CC1 (stereo not drawn) | 13.9%
CN[C@@H]1[C@H](O)[C@H](NC)[C@H]2O[C@@]3(O)C(=O)C[C@@H](C)O[C@H]3O[C@@H]2[C@H]1O | 22.6%
CC[N+](C)(CC)CCOC(=O)C1c2ccccc2Oc2ccccc21 | 20.4%
O=C(NCN1CCOCC1)c1cnccn1 | 7.93%
O=C(O)c1cc(=O)c2ccccc2o1 | 24.4%
COc1ccc(-c2cc(=O)c3c(O)cc(O[C@@H]4O[C@H](CO[C@@H]5O[C@@H](C)[C@H](O)[C@@H](O)[C@H]5O)[C@@H](O)[C@H](O)[C@H]4O)cc3o2)cc1O | 28.3%
CN1CC(=O)NC1=N | 20.2%

Structure (SMILES) | activity change, negative = cytotoxic
CC(=O)OCC(=O)[C@@]1(O)CC[C@H]2[C@@H]3CCC4=CC(=O)C=C[C@]4(C)[C@@]3(F)[C@@H](O)C[C@@]21C | 13.1%
NS(=O)(=O)c1ccc(C(=O)O)cc1 | 22.3%
CCN(CC)S(=O)(=O)c1ccc(C(=O)O)cc1 | 7.17%
O=C(O)CNC(=O)c1ccccc1I | 11.4%
O=C(Cn1ccnc1[N+](=O)[O-])NCc1ccccc1 | 11.7%
O=C(O)COC(=O)Cc1ccccc1Nc1c(Cl)cccc1Cl | 19.6%
CN1C(C)(C)CCCC1(C)C | 8.1%
C[n+]1ccccc1/C=N/O | 22.2%
NC(=O)CC[C@@H](N)C(=O)O | 19.8%
Cc1cccc(C)c1NC(=O)CC12CCCN1CCC2 | 16.8%
NS(=O)(=O)c1cc(C2(O)NC(=O)c3ccccc32)ccc1Cl (stereo not drawn) | 21.4%
O=C(/C=C/c1ccc(O)c(O)c1)O[C@@H]1C[C@@](OC(=O)/C=C/c2ccc(O)c(O)c2)(C(=O)O)C[C@@H](O)[C@@H]1O | 20.5%
C=CCNC(N)=S | 27%
COc1nccnc1NS(=O)(=O)c1ccc(N)cc1 | 8.85%
CN[C@@H]1[C@@H](O)[C@@H](O[C@@H]2[C@H](O)[C@H](O[C@H]3OC(CN)=CC[C@H]3N)[C@@H](N)C[C@H]2N)OCC1(C)O (stereo partly drawn) | 20.8%
CO[C@@]1(NC(=O)C(C(=O)O)c2ccc(O)cc2)C(=O)N2C(C(=O)O)=C(CSc3nnnn3C)CO[C@@H]21 (stereo partly drawn) | 22.4%
O=C(O)c1ccccc1C(=O)Nc1ccc(S(=O)(=O)Nc2nccs2)cc1 | -11.5%
CN1C(=O)CC(c2ccccc2)C1=O (stereo not drawn) | 9.89%
CCCCCCCCCCOc1cc2c(=O)c(C(=O)OCC)c[nH]c2cc1OCC | 19.2% [at 4.84 µM]

From PubChem BioAssay (NCATS)
